From PubChem BioAssay (EPA / NIEHS)
The source made the active and inactive calls. The calls were made as follows: active = hit-call score of the fitted dose curve at least 0.9, where 1 is the maximum; inactive = score below 0.9.

Experiments:
[1] = target: Transcription factor E2F1 (Homo sapiens) (UniProt Q01094); assay: ATG_E2F_CIS: Attagene CIS-FACTORIAL HepG2 Assay for human E2F Transcription Factor 1 (AID 2282935); details: HepG2 Attagene cis-reporter, E2F reporter RNA transcripts; actives raise or lower the signal
Outline: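 Measures reporter transcript levels via RT-PCR with capillary electrophoresis detection in HepG2 cells harboring cis-regulated reporter units; 24 h post-dose; bidirectional curve fitting with DMSO as baseline.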

[2] = ATG_E_Box_CIS: Attagene CIS-FACTORIAL HepG2 Assay for human Enhancer Box (E-box) (AID 2282936); details: HepG2 E-box cis-reporter transcription, actives raise or lower the signal
Outline: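 First, HepG2 cells receive multiple cis-regulated reporter constructs by transient transfection. Next, chemicals are applied for 24 h. Finally, reporter mRNA is quantified via RT-PCR and capillary electrophoresis, with DMSO as baseline.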

[3] = ATG_M_61_CIS: Attagene CIS-FACTORIAL HepG2 Assay for M61 Transcription Factor (Internal Marker) (AID 2282937); details: HepG2 Attagene CIS-FACTORIAL M61 internal marker reporter; actives raise or lower the signal
Outline: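 Multiplexed reporter mRNA assay, HepG2 human hepatoma cells, 24 h treatment. Signal: FAM-labelled, HpaI-digested RT-PCR fragments by CE. Fit: bidirectional, baseline DMSO.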

[4] = ATG_EGR_CIS: Attagene CIS-FACTORIAL HepG2 Assay for human Early Growth Response 1 (EGR1) (AID 2282938); details: HepG2 Attagene CIS-FACTORIAL EGR reporter mRNA; actives raise or lower the signal
Outline: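 Multiplexed cis-reporter system in human hepatoma HepG2 cells, transiently transfected. Cells are dosed for 24 h; reporter transcripts are amplified, fluorescently tagged and sized by capillary electrophoresis, with DMSO as negative control.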

[5] = ATG_M_19_CIS: Attagene CIS-FACTORIAL HepG2 Assay for M19 Transcription Factor (Internal Marker) (AID 2282939); details: HepG2 Attagene CIS-FACTORIAL M19 internal marker reporter; actives raise or lower the signal
Outline: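 Following a 24 h exposure, RNA from transfected HepG2 cells was reverse-transcribed, PCR-amplified with reporter-specific primers, end-labelled with 6-FAM and HpaI-digested before capillary separation. Values represent gain or loss versus DMSO.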

[6] = ATG_ERE_CIS: Attagene CIS-FACTORIAL HepG2 Assay for Estrogen Response Element (ERE) (AID 2282940); details: HepG2 ERE cis-reporter, Attagene RNA transcript; actives raise or lower the signal
Outline: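 HepG2, transient cis-reporter units, 24 h exposure. RNA isolated, oligo(dT) RT, reporter-specific PCR, FAM extension, HpaI cut, CE detection. Gain/loss-of-signal vs DMSO.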

[7] = ATG_Ets_CIS: Attagene CIS-FACTORIAL HepG2 Assay for human Erythroblast Transformation Specific (ETS) (AID 2282941); details: HepG2 ETS cis-reporter transcription, actives raise or lower the signal
Outline: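 Human HepG2 hepatoma cells were transiently transfected with promoter-driven reporter constructs and treated for 24 hours. Reporter transcripts were quantified by RT-PCR with fluorescent primer extension; bidirectional curve fitting used DMSO as reference.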

[8] = target: Hepatocyte nuclear factor 3-beta (Homo sapiens) (UniProt Q9Y261); assay: ATG_FoxA2_CIS: Attagene CIS-FACTORIAL HepG2 Assay for human Forkhead box A2 (FOXA2) (AID 2282942); details: HepG2 cis-reporter transcription factor activity, 24 h; actives raise or lower the signal
Outline: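 Multiplexed cis-element reporter assay in transiently transfected HepG2. Twenty-four hours post-dosing, RNA was reverse-transcribed, amplified, FAM-labelled, HpaI-digested and separated by CE. Activity gain or loss relative to DMSO.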

[9] = ATG_FoxO_CIS: Attagene CIS-FACTORIAL HepG2 Assay for human Forkhead box O (FoxO) (AID 2282943); details: HepG2 Attagene cis-reporter, FoxO element, mRNA; actives raise or lower the signal
Outline: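 Transfected HepG2 reporter cells exposed to test chemical for 24 h; reporter RNA measured by reverse transcription, PCR and fluorescent capillary electrophoresis; curves fitted for increases and decreases against DMSO.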

[10] = ATG_GATA_CIS: Attagene CIS-FACTORIAL HepG2 Assay for human GATA Binding Protein (AID 2282944); details: HepG2 GATA cis-element reporter, Attagene multiplex mRNA; actives raise or lower the signal
Outline: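 DMSO serves as negative control and baseline for bidirectional fitting of reporter mRNA changes. HepG2 cells bearing transiently transfected cis-promoter reporters were exposed 24 h; transcripts detected via RT-PCR and capillary electrophoresis.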

Sequence of Transcription factor E2F1 (Homo sapiens) (Q01094 whole entry, looked up): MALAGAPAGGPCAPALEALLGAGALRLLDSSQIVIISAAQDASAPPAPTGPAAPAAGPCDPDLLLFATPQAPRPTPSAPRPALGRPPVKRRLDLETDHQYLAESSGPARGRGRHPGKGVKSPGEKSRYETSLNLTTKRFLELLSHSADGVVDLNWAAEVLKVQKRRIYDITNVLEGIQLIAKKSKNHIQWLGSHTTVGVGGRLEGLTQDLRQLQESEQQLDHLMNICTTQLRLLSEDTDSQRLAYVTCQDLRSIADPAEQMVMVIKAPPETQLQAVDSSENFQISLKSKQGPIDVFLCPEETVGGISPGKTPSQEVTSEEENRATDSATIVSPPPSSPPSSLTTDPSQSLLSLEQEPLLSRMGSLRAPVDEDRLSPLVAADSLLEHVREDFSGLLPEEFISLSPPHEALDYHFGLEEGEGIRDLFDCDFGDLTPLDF
Sequence of Hepatocyte nuclear factor 3-beta (Homo sapiens) (Q9Y261 whole entry, looked up): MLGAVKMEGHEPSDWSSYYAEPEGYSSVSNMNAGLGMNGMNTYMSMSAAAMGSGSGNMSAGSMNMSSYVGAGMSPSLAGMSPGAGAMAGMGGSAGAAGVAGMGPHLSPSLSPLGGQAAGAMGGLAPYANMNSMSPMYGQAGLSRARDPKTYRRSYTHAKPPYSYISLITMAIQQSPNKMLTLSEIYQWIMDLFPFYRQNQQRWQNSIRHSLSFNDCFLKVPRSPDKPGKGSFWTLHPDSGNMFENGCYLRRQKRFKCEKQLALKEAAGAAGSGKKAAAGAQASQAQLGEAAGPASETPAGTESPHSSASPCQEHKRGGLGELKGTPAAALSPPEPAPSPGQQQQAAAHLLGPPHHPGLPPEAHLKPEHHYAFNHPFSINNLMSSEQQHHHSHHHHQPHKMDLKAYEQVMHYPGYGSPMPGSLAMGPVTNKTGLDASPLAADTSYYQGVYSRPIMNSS

Structure (SMILES) | outcome [1] | outcome [2] | outcome [3] | outcome [4] | outcome [5] | outcome [6] | outcome [7] | outcome [8] | outcome [9] | outcome [10] | AC50 [6] | AC50 [2] | AC50 [7] | AC50 [8] | AC50 [10] | AC50 [4] | AC50 [9] | AC50 [1]
c1ccc(-c2nc3ccccc3[nH]2)cc1 | inactive | inactive | inactive | inactive | inactive | inactive | inactive | inactive | inactive | inactive | – | – | – | – | – | – | – | –
CC1=CC(C)C(C=O)CC1 (stereo not given) | inactive | inactive | inactive | inactive | inactive | – | inactive | inactive | inactive | inactive | 27.2 µM (active) | – | – | – | – | – | – | –
C=CC(=O)NC(C)(C)C | inactive | inactive | inactive | inactive | inactive | inactive | inactive | inactive | inactive | inactive | – | – | – | – | – | – | – | –
CCOC(=O)C1=NN(c2ccc(Cl)cc2Cl)C(C)(C(=O)OCC)C1 (stereo not given) | inactive | inactive | inactive | inactive | inactive | inactive | inactive | inactive | inactive | inactive | – | – | – | – | – | – | – | –
CC(C)CO | inactive | inactive | inactive | inactive | inactive | inactive | inactive | inactive | inactive | inactive | – | – | – | – | – | – | – | –
CC(C)c1cc(C(C)C)cc(C(C)C)c1 | inactive | – | inactive | inactive | inactive | – | – | – | inactive | – | 168 µM (active) | 23.7 µM (active) | 169 µM (active) | 160 µM (active) | 178 µM (active) | – | – | –
CCOC(=O)CC(=O)c1ccccc1 | inactive | inactive | inactive | inactive | inactive | inactive | inactive | inactive | inactive | inactive | – | – | – | – | – | – | – | –
CCCCCCCCCCCC(=O)OCC | inactive | inactive | inactive | inactive | inactive | inactive | inactive | inactive | inactive | inactive | – | – | – | – | – | – | – | –
CC(Cl)COP(=O)(OCC(C)Cl)OCC(C)Cl (stereo not given) | inactive | inactive | inactive | inactive | inactive | inactive | inactive | inactive | inactive | inactive | – | – | – | – | – | – | – | –
C=C(C)C(=O)OCCCCCCCCCCCC | inactive | inactive | inactive | inactive | inactive | inactive | inactive | inactive | inactive | inactive | – | – | – | – | – | – | – | –
O=C(O)CC(C(=O)O)S(=O)(=O)O (stereo not given) | inactive | inactive | inactive | inactive | inactive | inactive | inactive | inactive | inactive | inactive | – | – | – | – | – | – | – | –
O=C(O)CCCC(=O)O | inactive | inactive | inactive | inactive | inactive | inactive | inactive | inactive | inactive | inactive | – | – | – | – | – | – | – | –
CC(C)(O)Cc1ccccc1 | inactive | inactive | inactive | inactive | inactive | inactive | inactive | inactive | inactive | inactive | – | – | – | – | – | – | – | –
CCCCCOC(=O)CCCCC | inactive | inactive | inactive | inactive | inactive | inactive | inactive | inactive | inactive | inactive | – | – | – | – | – | – | – | –
O=C(Nc1ccccc1)c1cc(Cl)ccc1O | inactive | inactive | inactive | – | inactive | inactive | – | inactive | – | inactive | – | – | 19.8 µM (active) | – | – | 6.36 µM (active) | 100 µM (active) | –
C=CC(=O)OCCCCCCCCCC | inactive | inactive | inactive | inactive | inactive | inactive | inactive | inactive | inactive | inactive | – | – | – | – | – | – | – | –
Oc1ccccc1Cc1ccccc1O | inactive | inactive | inactive | – | inactive | – | inactive | inactive | inactive | inactive | 27.7 µM (active) | – | – | – | – | 72.5 µM (active) | – | –
N#Cc1ccc(C(c2ccc(C#N)cc2)n2cncn2)cc1 | inactive | inactive | inactive | inactive | inactive | inactive | inactive | inactive | inactive | inactive | – | – | – | – | – | – | – | –
CCCCCCCCC(CO)CCCCCC (stereo not given) | – | – | inactive | inactive | inactive | inactive | – | inactive | inactive | – | – | 34.3 µM (active) | 173 µM (active) | – | 65.5 µM (active) | – | – | 189 µM (active)
CCCCC(=O)O | inactive | inactive | inactive | inactive | inactive | inactive | inactive | inactive | inactive | inactive | – | – | – | – | – | – | – | –
CCCC(CC)c1ccccc1 (stereo not given) | inactive | inactive | inactive | inactive | inactive | – | inactive | inactive | inactive | inactive | 45.1 µM (active) | – | – | – | – | – | – | –
CN(C)Cc1cc(CN(C)C)c(O)c(CN(C)C)c1 | inactive | inactive | inactive | inactive | inactive | inactive | inactive | inactive | inactive | inactive | – | – | – | – | – | – | – | –
CN(C)c1ccc2nc3ccc(=[N+](C)C)cc-3sc2c1 | inactive | – | inactive | inactive | inactive | inactive | inactive | inactive | inactive | inactive | – | 16.7 µM (active) | – | – | – | – | – | –
CCOB(OCC)OCC | inactive | inactive | inactive | inactive | inactive | inactive | inactive | inactive | inactive | inactive | – | – | – | – | – | – | – | –
COc1nccnc1CC(C)C | inactive | inactive | inactive | inactive | inactive | inactive | inactive | inactive | inactive | inactive | – | – | – | – | – | – | – | –
